What all share (test): Primary qHTS to identify gynecologic anti-cancer compounds using libraries of approved drugs and bioactive compounds (AID 1345084); further: nearly all actives have a fitted effect of over 55% in size
On the technique in general: qHTS replaces the single test concentration by a dilution series.

In one assay the test system is C33A. The following applies: Gynecologic cancer cell panel viability, ATPlite luminescence, 48 h; series mostly up to 57.5 µM. The method in brief: (§1)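 In this quantitative HTS, cell killing is estimated from loss of ATP-dependent luciferase light. Cells see five compound concentrations over a 48 h exposure.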
On the technique in general: In ATP-based viability assays light output follows the ATP content of the culture.

The test system of another assay is CAOV3. The following applies: Gynecologic cancer cell panel viability, ATPlite luminescence, 48 h; series mostly up to 57.5 µM. In short, it runs like this:
as §1

For a further assay, the system named is CASKI. The following applies: Gynecologic cancer cell panel viability, ATPlite luminescence, 48 h; series mostly up to 57.5 µM. The method in brief:
as §1

Another assay concerns Es-2. The following applies: Gynecologic cancer cell panel viability, ATPlite luminescence, 48 h; series mostly up to 57.5 µM. In short, it runs like this: as §1
The next assay deals with HeLa. The following applies: Gynecologic cancer cell panel viability, ATPlite luminescence, 48 h; series mostly up to 57.5 µM. In short, it runs like this:
as §1

A further assay relates to Hek293T. The following applies: Gynecologic cancer cell panel viability, ATPlite luminescence, 48 h, control line for the selectivity index; series mostly up to 57.5 µM. In short, it runs like this: as §1
A further assay concerns JEG-3. The following applies: Gynecologic cancer cell panel viability, ATPlite luminescence, 48 h; series mostly up to 57.5 µM. The method in brief: as §1
For a further assay, the system named is OV90. The following applies: Gynecologic cancer cell panel viability, ATPlite luminescence, 48 h; series mostly up to 57.5 µM. The method in brief: as §1
The test system of a further assay is PA-1. The following applies: Gynecologic cancer cell panel viability, ATPlite luminescence, 48 h; series mostly up to 57.5 µM. In short, it runs like this: as §1
For another assay, the system named is SKOV3. The following applies: Gynecologic cancer cell panel viability, ATPlite luminescence, 48 h; series mostly up to 57.5 µM. In short, it runs like this: as §1
In the next assay the test system is Tov-21-G. The following applies: Gynecologic cancer cell panel viability, ATPlite luminescence, 48 h; series mostly up to 57.5 µM. In short, it runs like this:
as §1

In the next assay the test system is Tov112D. The following applies: Gynecologic cancer cell panel viability, ATPlite luminescence, 48 h; series mostly up to 57.5 µM. In short, it runs like this:
as §1

Results filed as inconclusive are left out. Unmarked numbers belong to inactive results. Calls of active or inactive are those of the source. The call rests on the fitted dose curve; in most records, active means well fitted cell-killing curve with a large enough effect; inconclusive means small, poorly fitted or top-dose-only effect, or effect the other way; inactive means flat fitted curve, though single readings scatter. Where a SMILES comes first, the peptide text is derived from it. The star is where a group is joined. AFC = O=c1cc(C(F)(F)F)c2ccc(N*)cc2o1
On the % scale 0 is the no-effect control and ±100 the full control effect; potency means the concentration at half of the fitted maximal effect.

Consider `CC(=O)c1ccc(O[C@@H]2O[C@H](CO)[C@@H](O)[C@H](O)[C@H]2O)cc1`, for which the Potency entry in the assay on C33A, in the assay on CAOV3, with CASKI, with Es-2, in the assay with HeLa and with Hek293T was “inactive” throughout. Also, the Potency result with JEG-3, in the assay on OV90, in the assay on PA-1, in the assay on SKOV3, in the assay with Tov-21-G and in the assay with Tov112D was “inactive” in each case.

On to `CC1=CC(=O)CC(C)(CO)C1(O)/C=C/C(C)O[C@@H]1O[C@H](CO)[C@@H](O)[C@H](O)[C@H]1O` (stereo partly specified), for which the Potency result with C33A, in the assay with CAOV3, in the assay on CASKI, with Es-2, with HeLa and with Hek293T was “inactive” each time. The Potency entry with JEG-3, with OV90, in the assay on PA-1, with SKOV3, with Tov-21-G and in the assay with Tov112D was “inactive” each time.

`C=C1[C@H](OC(C)=O)[C@H]2[C@@H](OC(C)=O)[C@](C)(OC(C)=O)C[C@]2(OC(C)=O)C(=O)[C@H](C)/C=C/C(C)(C)C(=O)[C@H](OC(=O)C(C)CC)[C@H]1OC(C)=O` (stereo partly specified): the Potency result in the assay on C33A, with CAOV3, in the assay with CASKI, with Es-2, in the assay on HeLa and in the assay with Hek293T was “inactive” throughout. Moreover, the Potency entry with JEG-3, in the assay on OV90, in the assay on PA-1, with SKOV3, with Tov-21-G and with Tov112D was “inactive” in each case.

With `C[C@@H]1O[C@@H](O[C@H]2[C@H](O[C@H]3[C@H](O[C@H]4CC[C@@]5(C)C(CC[C@]6(C)C5CC=C5[C@@H]7CC(C)(C)C[C@@H](O)[C@]7(C)CC[C@]56C)[C@@]4(C)CO)O[C@H](C(=O)O)[C@@H](O)[C@@H]3O)OC[C@H](O)[C@@H]2O)[C@H](O)[C@H](O)[C@H]1O` (stereo partly specified), the activity change, negative = cytotoxicity with C33A is -0.169% [at 11.6 µM]; with CAOV3, 0% [at 11.6 µM]; with CASKI, -2.47% [at 11.6 µM]; with Es-2, 1.77% [at 11.6 µM]; in the assay with HeLa, 0% [at 11.6 µM]; with Hek293T it was -7.13% [at 11.6 µM]. In addition, the activity change, negative = cytotoxicity is -0.873% [at 11.6 µM] in the assay with JEG-3; -3.06% [at 11.6 µM] with OV90; -1.53% [at 11.6 µM] with PA-1; -7.2% [at 11.6 µM] in the assay on SKOV3; -1.97% [at 11.6 µM] in the assay with Tov-21-G; -12.3% [at 11.6 µM] in the assay on Tov112D.

Regarding `CC(=O)c1c(O)cc(O[C@@H]2O[C@H](CO)[C@@H](O)[C@H](O)[C@H]2O)cc1O`, the Potency entry in the assay with C33A, in the assay on CAOV3, in the assay on CASKI, with Es-2, in the assay with HeLa and with Hek293T was “inactive” each time. The Potency result in the assay with JEG-3, in the assay with OV90, in the assay on PA-1, with SKOV3, in the assay on Tov-21-G and with Tov112D was “inactive” in each case.

`CC(=O)N[C@@H](Cc1c[nH]c2ccccc12)C(=O)N[C@@H](CCC(=O)O)C(=O)N[C@@H](Cc1cnc[nH]1)C(=O)N[C@@H](CC(=O)O)C(=O)Nc1ccc2c(C(F)(F)F)cc(=O)oc2c1` (Ac-WEHD-{AFC}): the Potency entry in the assay on C33A, with CAOV3, in the assay on CASKI, with Es-2, in the assay on HeLa and in the assay on Hek293T was “inactive” throughout. In addition, the Potency result in the assay on JEG-3, in the assay with OV90, with PA-1, in the assay on SKOV3, with Tov-21-G and with Tov112D was “inactive” in each case.

For `C[C@H]1C(=O)N2c3ccccc3[C@@]3(O)C[C@@H]4C(=O)N[C@](C)(c5nc6ccccc6c(=O)n54)N1[C@@H]23`, the Potency result in the assay on C33A, with CAOV3, with CASKI, in the assay on Es-2, with HeLa and in the assay on Hek293T was “inactive” in each case. For the same compound, the Potency result in the assay on JEG-3, in the assay with OV90, in the assay on PA-1, in the assay on SKOV3, in the assay on Tov-21-G and in the assay with Tov112D was “inactive” each time.

On to `CC1=CC(=O)CC(C)(C)C1CCC(C)O[C@@H]1O[C@H](CO[C@@H]2OC[C@@H](O)[C@H](O)[C@H]2O)[C@@H](O)[C@H](O)[C@H]1O` (stereo partly specified), for which the Potency entry in the assay with C33A, in the assay with CAOV3, in the assay on CASKI, in the assay on Es-2, in the assay with HeLa and with Hek293T was “inactive” throughout. The Potency result in the assay with JEG-3, in the assay with OV90, in the assay with PA-1, with SKOV3, with Tov-21-G and in the assay on Tov112D was “inactive” throughout.

`CC1CCC2(OC1)OC1CC3C4CC=C5CC(O)CC(O[C@@H]6OC[C@@H](O)[C@H](O)[C@H]6O)C5(C)C4CCC3(C)C1(O)C2C` (stereo partly specified): the Potency entry with C33A, in the assay on CAOV3, with CASKI, in the assay on Es-2, in the assay with HeLa and with Hek293T was “inactive” in each case. Besides, the Potency entry in the assay on JEG-3, in the assay on OV90, with PA-1, with SKOV3, with Tov-21-G and in the assay with Tov112D was “inactive” each time.

In the case of `CC1=CC(=O)CC(C)(C)[C@H]1/C=C/C(CO)O[C@@H]1O[C@H](CO)[C@@H](O)[C@H](O)[C@H]1O` (stereo partly specified), the Potency result in the assay with C33A, in the assay on CAOV3, with CASKI, in the assay with Es-2, with HeLa and in the assay with Hek293T was “inactive” throughout. The Potency entry in the assay with JEG-3, in the assay with OV90, with PA-1, with SKOV3, with Tov-21-G and with Tov112D was “inactive” in each case.

On to `COc1cccc2cc3c(c(O[C@@H]4O[C@H](CO[C@@H]5O[C@H](CO)[C@@H](O)[C@H](O)[C@H]5O)[C@@H](O)[C@H](O)[C@H]4O)c12)C(C)OC3=O` (stereo partly specified), for which the Potency entry in the assay with C33A, in the assay with CAOV3, in the assay with CASKI, in the assay with Es-2, with HeLa and in the assay with Hek293T was “inactive” throughout. Moreover, the Potency result in the assay with JEG-3, in the assay on OV90, with PA-1, in the assay on SKOV3, in the assay with Tov-21-G and in the assay on Tov112D was “inactive” in each case.

In the case of `O=C(NCC(O)CO)c1ccncc1Nc1ccc(I)cc1F` (stereo unspecified), the Potency entry in the assay with C33A, in the assay on CAOV3, in the assay with CASKI, in the assay on HeLa, in the assay with Hek293T and with JEG-3 was “inactive” each time. The Potency result in the assay with PA-1, with SKOV3 and with Tov112D was “inactive” throughout. The values for the Potency with Es-2, in the assay with OV90 and in the assay with Tov-21-G were 2000 nM (active), 79.4 nM (active) and 1580 nM (active), respectively.

With `O=C(O)Cc1cn(C2OCC(O)C(O)C2O[C@@H]2O[C@H](CO)[C@@H](O)[C@H](O)[C@H]2O)c2ccccc12` (stereo partly specified), the Potency entry in the assay on C33A, in the assay on CAOV3, in the assay with CASKI, in the assay on Es-2, with HeLa and in the assay with Hek293T was “inactive” in each case. Moreover, the Potency result in the assay on JEG-3, in the assay on OV90, in the assay on PA-1, in the assay on SKOV3, in the assay with Tov-21-G and in the assay on Tov112D was “inactive” throughout.

(Values after PubChem BioAssay (NCATS).)
